SKKanGAS inh: inhibitors of SKKanGAS S. pyogenes growth in kanamycin (SK-promoter or general growth effect). BacTiter-Glo, 6 h. inhibition, % at 7.5 µM. actives 1.3% (n = 300,000). AID 1662;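 active = mean replicate score, as percent of positive control median, at least 50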;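 also: strain carries kanamycin resistance gene driven by streptokinase promoter and grows in 40 µg/ml kanamycin; loss of luminescence reflects streptokinase promoter inhibition or plain growth inhibition; 0% = median of DMSO wells and 100% = positive control at its reference dose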
tim23-1 inh: inhibits growth of tim23-1 mutant yeast. S. cerevisiae tim23-1 growth, BacTiter-Glo luminescence, 24 h. inhibition, % at 20 µM. actives 1.3% (n = 330,000);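 active = growth inhibition of the mutant yeast at or above 50%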;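 also: temperature-sensitive mutant grown at 25 °C; plate controls were DMSO-treated mutant yeast for no effect and medium wells lacking yeast for full effect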
TIM10 inh: inhibits growth of TIM10 yeast strain | S. cerevisiae TIM10 strain growth, BacTiter-Glo luminescence, 24 h | inhibition, % at 10 µM | actives 1.4% (n = 330,000) | AID 463195;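 active = inhibition of 40% or more at the single tested concentration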;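 also: wild-type TIM10 isogenic control strain grown at permissive 25 °C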
NLRP3 yeast inh: blocks the NALP3 inflammasome reconstituted in yeast | Yeast reconstituted NLRP3/ASC/caspase-1, beta-gal luminescence, 24 h | inhibition, % at 10 µM | actives 0.39% (n = 330,000);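 active = inhibition of 50% or more; inactive = inhibition below 50%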;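 also: plate controls were induced DMSO wells for no effect and uninduced yeast grown without galactose for full effect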
PfHsp90 yeast 2: growth inhibition of yeast expressing Plasmodium Hsp90. S. cerevisiae expressing PfHsp90, BacTiter-Glo ATP, 48 h; yeast lacking PDR1 and PDR3 efflux regulators. actives 0.32% (n = 310,000). AID 504621. inhibition, % at 9.4 µM;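 active = every replicate shows inhibition above about 80%, whatever the replicate mean, limit read from the data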;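 also: 0% = DMSO neutral controls and 100% = 20 µM radicicol positive controls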
tim10-1 inh: inhibits growth of tim10-1 mutant yeast; S. cerevisiae tim10-1 ts strain growth, BacTiter-Glo, 24 h; inhibition, % at 20 µM; actives 2.2% (n = 330,000); AID 463190;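 active = inhibition of at least 40%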;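 also: mutant grown at 25 °C; 0% = DMSO wells with yeast and 100% = wells holding no yeast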
NALP3 yeast conf: NALP3 inhibition confirmation in yeast | shares compounds with NLRP3 yeast inh | yeast expressing human NALP3, luminescence | inhibition, % at 10 µM | actives 81% (n = 1,300) | AID 435006; in the data active = inhibition above about 48%
Casp1-ASC yeast: counter-screen for NALP3 inhibitors: yeast caspase-1-ASC. yeast expressing Caspase-1-ASC, luminescence counter screen. AID 488784. inhibition, % at 10 µM. actives 66% (n = 1,000). shares compounds with NLRP3 yeast inh
NALP3 retest: confirmation retest of NALP3 inhibitors in yeast. yeast expressing human NALP3, luminescence read-out. AID 488794. actives 53% (n = 1,000). inhibition, % at 10 µM. shares compounds with NLRP3 yeast inh
Numbers without * were called inactive; . = no result given. In the library only some 4.6% were active in any assay of this set; here they are far more common. Rule as the data show it, unless noted: active = inhibition above about 50%; inactive = the rest.

SMILES	SKKanGAS inh	tim23-1 inh	TIM10 inh	NLRP3 yeast inh	PfHsp90 yeast 2	tim10-1 inh	others
CC(C)c1ccc(C2NCc3ccccc3-n3cccc32)cc1 (stereo not drawn)	9	34	5	64*	2	34	NALP3 yeast conf=40;Casp1-ASC yeast=60*;NALP3 retest=58*
O=S(=O)(NC1CCCC1)OCC(Cl)(Cl)Cl	5	29	9	0	-2	7
C[C@]12C[C@H](O)[C@@H](O)CC1=CCC1C2CC[C@@]2(C)C1CC[C@@H]2O (stereo partly drawn)	.	13	-6	55*	4	2	NALP3 yeast conf=66*
CCN(CCNc1ccc([N+](=O)[O-])c2cccnc12)S(=O)(=O)c1ccccc1	-9	-8	3	1	-35	1
Nc1c2c(nc3sc4c(c13)CCCCC4)CCCC2	-3	32	30	63*	-1	9	NALP3 yeast conf=79*;Casp1-ASC yeast=39;NALP3 retest=40
COc1ccc(-n2c(O)c(C=NCCN3CCN(C(C)=O)CC3)c(=O)[nH]c2=S)cc1	-3	5	1	53*	7	-3	NALP3 yeast conf=67*;Casp1-ASC yeast=29;NALP3 retest=36
C[C@]12CCC3C(CC[C@H]4CC(=O)CC[C@]34C)C1CCC2=O (stereo partly drawn)	.	-24	-44	61*	-5	-41	NALP3 yeast conf=56*
COc1ccc2c3c1OC1C(=O)CC[C@@]4(O)[C@@H](C2)N(C)CC[C@]314 (stereo partly drawn)	.	7	7	12	.	14
CC(=O)O[C@H]1CCC2C3CC[C@H]4[C@@H](O)[C@H](O)CC[C@]4(C)C3CC[C@@]21C (stereo partly drawn)	.	.	.	.	-42	.
C[C@]12CCC3C(CC[C@H]4C[C@@H](O)CC[C@]34C)C1C[C@H](Br)[C@@H]2O (stereo partly drawn)	.	-28	-167	62*	.	-108	NALP3 yeast conf=70*
Cc1nc(SCc2c(Cl)cccc2Cl)nc(OC(=O)N(C)C)c1C	-10	26	-6	17	2	22
CN1C(=O)C(=Cc2ccc(N(C)C)c([N+](=O)[O-])c2)C(=O)N(C)C1=O	-5	9	-16	21	.	5
O=C(NC1CN2CCC1CC2)c1ccc(-c2ccc([N+](=O)[O-])cc2)o1 (stereo not drawn)	-16	-2	7	7	-2	0
O=C(c1ccccc1)C1NC1c1ccccc1 (stereo not drawn)	6	11	6	15	-5	3
COc1ccc(C(=O)C(Cc2ccccc2)N(C)C)cc1 (stereo not drawn)	-8	19	-4	56*	1	22	NALP3 yeast conf=72*;Casp1-ASC yeast=44;NALP3 retest=39
NC1=C([N+](=O)[O-])C(c2ccc3c(c2)OCO3)c2c(c3ccccc3oc2=O)O1 (stereo not drawn)	-13	16	1	-4	.	5
Cc1c(-c2cccc(Cl)c2)nc2ccccc2c1C(=O)N1CCC2(CC1)OCCO2	-5	28	23	77*	-5	26	NALP3 yeast conf=45;Casp1-ASC yeast=21;NALP3 retest=13
C[C@]12CCC3C(CC[C@H]4C[C@H](O)CC[C@]34C)C1C[C@@H](CCCCl)[C@@H]2O (stereo partly drawn)	.	42	12	57*	.	5	NALP3 yeast conf=62*
COC(=O)C1=C(c2ccccc2)C[C@@H]2CC[C@H]1N2C(=O)N1CCC(O)CC1	3	15	8	11	-21	12
C=Cn1c(P(=S)(N2CCOCC2)N2CCOCC2)cc2c1CCCC2	1	32	15	15	-19	29
CCC(C)n1c(O)c(/C=N/NC(=O)c2ccncc2)c(=O)[nH]c1=S (stereo not drawn)	91*	-5	11	3	14	8
CC/C(=C\C=C\[C@@H]1C=C[C@@H]2CCC[C@H]2[C@@H]1C(=O)c1ccc[nH]1)[C@@H]1O[C@@H]([C@@H](C)C(=O)O)CC[C@@H]1C	131*	21	12	0	.	35
CCOc1ccc(NC(=O)N2C[C@H]3C[C@@H](C2)c2cccc(=O)n2C3)cc1	2	15	-4	12	-15	11
Cc1ccc(-c2nn(Cc3ccccc3)cc2C(=O)O)cc1	-2	2	-17	-4	16	-9
C[C@]12CC[C@@H](O)C[C@@H]1CC[C@@H]1[C@@H]2CC[C@]2(C)C(=O)CC[C@@H]12	-4	37	-21	56*	4	22	NALP3 yeast conf=67*;Casp1-ASC yeast=60*;NALP3 retest=61*
SMILES	SKKanGAS inh	tim23-1 inh	TIM10 inh	NLRP3 yeast inh	PfHsp90 yeast 2	tim10-1 inh	others
CN(C)C(Cc1ccccc1)C(=O)c1ccc(-c2ccccc2)cc1 (stereo not drawn)	11	22	-18	56*	-22	29	NALP3 yeast conf=67*;Casp1-ASC yeast=55*;NALP3 retest=62*
C[C@]12CCC3[C@@H](CCC4=CC(=O)CC[C@@]43CO)C1CCC2=O (stereo partly drawn)	0	12	-14	1	-3	5
O=C(COc1ccc2ccc(=O)oc2c1)N1C[C@H]2C[C@@H](C1)c1cccc(=O)n1C2	3	5	-7	2	4	-16
O=[N+]([O-])O[C@H]1CO[C@H]2[C@@H]1OC[C@H]2O[N+](=O)[O-]	.	11	4	3	9	10
C[C@H](O)[C@H]1CC[C@H]2[C@@H]3CCC4=CC(=O)CC[C@]4(C)[C@H]3CC[C@]12C	-11	13	-93	52*	41	-28	NALP3 yeast conf=73*;Casp1-ASC yeast=42;NALP3 retest=40
C[C@]12CCC3C(CC[C@H]4C[C@H](O)CC[C@]34C)C1C[C@H](O)[C@@H]2O (stereo partly drawn)	.	31	0	51*	14	5	NALP3 yeast conf=50*
CC1CCN(c2cc(Br)c([N+](=O)[O-])cc2F)CC1	-5	19	-10	68*	6	15	NALP3 yeast conf=73*;Casp1-ASC yeast=77*;NALP3 retest=58*
Oc1cccc2nc3ccccc3nc12	5	5	-19	47	-15	-10
CN(C)c1ccc(C=C(C#N)C#N)cc1	0	20	12	31	2	32
[N-]=[N+]=CC(=O)OC[C@H](N)C(=O)O	14	7	6	18	0	-3
N#CC(C#N)=Cc1ccc(-c2ccccc2)o1	-3	26	31	73*	.	18	NALP3 yeast conf=74*
O=C(N/N=C/c1c(O)n(Cc2ccc(F)cc2)c(=S)[nH]c1=O)c1ccncc1	101*	2	16	8	-7	9
Cn1c(=O)cc(OCCCC(=O)N2CCC3(CC2)OCCO3)c2ccccc21	-1	6	8	10	-17	4
